# High-throughput results as filed in PubChem.
# BAZ2B block = inhibitors of human BAZ2B bromodomain | AlphaScreen BAZ2B-H3K14Ac peptide displacement | Potency, µM (titrated, usually from 114 µM), for inactives: at the top dose activity change, negative = inhibition, usual class: inhibitors | 360,000 tested, 4.4% active | AID 504333; further: on the % scale 0 is the no-effect control and ±100 the full control effect; nearly all actives have a fitted effect of over 60% in size
#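 BAZ2B (50 nM) with biotin-H3(5-23)K14Ac peptide (50 nM) in PBS pH 7.4, 0.01% Tween-20, preformed 30 min, then compound 30 min at room temperature; top concentration 110uM. AlphaScreen streptavidin donor/nickel chelate acceptor beads (10 ug/mL final), 20 min dark, signal read.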
# G9a block = blocks human histone lysine methyltransferase G9a; AID 504332; G9a H3K9 monomethylation, AlphaScreen, 2 h; Q96KQ7; Potency, µM (series often up to 102 µM), for the others: top-dose activity, negative = inhibition, actives largely listed as inhibitors; 350,000 tested, 8.8% active; further: on the % scale 0 is the no-effect control and ±100 the full control effect; nearly all actives have a fitted effect of over 75% in size
# Target sequence (Q96KQ7 913-1193 limits assumed): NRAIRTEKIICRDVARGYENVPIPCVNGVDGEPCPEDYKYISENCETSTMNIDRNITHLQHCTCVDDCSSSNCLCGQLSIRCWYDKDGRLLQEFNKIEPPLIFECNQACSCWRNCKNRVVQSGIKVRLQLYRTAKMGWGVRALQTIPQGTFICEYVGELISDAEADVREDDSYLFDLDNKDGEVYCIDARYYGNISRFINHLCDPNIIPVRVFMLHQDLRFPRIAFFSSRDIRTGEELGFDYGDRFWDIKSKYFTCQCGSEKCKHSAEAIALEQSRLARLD
#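 AlphaScreen read-out: biotin-H3K9 peptide (500 nM) methylation by 20 nM enzyme with 20 uM SAM, 2 h at room temperature after 15 min compound preincubation; anti-monomethyl H3K9 antibody plus donor/acceptor beads, 10 min dark.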
# HP1b chromo inh = inhibitors of HP1-beta chromodomain binding to methylated histone tails. P83916. AlphaScreen HP1-beta / biotin-H3K9me3 peptide binding. Potency, µM (titrated, usually from 114 µM), inactives show top-dose activity change, negative = inhibition, actives largely listed as inhibitors. 390,000 tested, 0.56% active; further: nearly all actives have a fitted effect of over 70% in size
# Target sequence (P83916 whole entry, looked up): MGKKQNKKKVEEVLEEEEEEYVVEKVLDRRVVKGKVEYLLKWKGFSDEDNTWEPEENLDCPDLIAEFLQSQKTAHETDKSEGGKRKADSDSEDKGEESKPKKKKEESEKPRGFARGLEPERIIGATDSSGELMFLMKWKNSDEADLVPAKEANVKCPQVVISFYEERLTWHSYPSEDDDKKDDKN
#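 Compound inhibition of the preformed complex between 50 nM HP1-beta and 50 nM biotinylated H3K9me3 peptide was read by AlphaScreen. Buffer was PBS pH 7.4 with 0.01% Tween-20. Incubations ran 30 min at room temperature, with 10 ug/mL donor/acceptor beads.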
# L3MBTL1 block = inhibitors of human L3MBTL1. 230,000 tested, 0.66% active. Q9Y468. Potency, µM (series often up to 57.1 µM), for the others: top-dose activity, negative = inhibition, usual class: inhibitors. AlphaScreen L3MBTL1–H3K9me1 peptide binding. AID 485360; further: on the % scale 0 is the no-effect control and ±100 the full control effect; nearly all actives have a fitted effect of over 60% in size
#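 AlphaScreen assay: L3MBTL1 (50 nM final) was preincubated 30 min at room temperature with biotinylated H3(1-15)K9me1 peptide (75 nM final), then 30 min with library compounds; streptavidin donor and nickel chelate acceptor beads (10 ug/mL final) added, 30 min dark.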
# JMJD2A Tudor = inhibitors of human JMJD2A Tudor domain | O75164 | AlphaScreen JMJD2A-Tudor / H3K4me3 peptide binding | Potency, µM (top dose mostly 114 µM), for the others: at the highest dose activity change, negative = inhibition, actives largely listed as inhibitors | 390,000 tested, 4.4% active; further: on the % scale 0 is the no-effect control and ±100 the full control effect; nearly all actives have a fitted effect of over 50% in size
# Active calls of the source: *; ? = inconclusive; · = no result given; [ ] = remark or other dose. Rows were chosen to be rich in hits. Some 11% of all compounds tested hit in one or more screens of this group. The call rests on the fitted dose curve; in most records, active means well fitted inhibition curve with a large enough effect; inconclusive means small, poorly fitted or top-dose-only effect; inactive means no such curve, though single readings can be large or run the other way. Potency means the concentration at half of the fitted maximal effect.
SMILES,BAZ2B block,G9a block,HP1b chromo inh,L3MBTL1 block,JMJD2A Tudor
CCc1nc2ccc(C(=O)NCc3ccc(N(C)C)cc3)cc2nc1CC,?,3.5µM*,2%,·,-33%
C#CCOCCOCCOCCNc1nc(N2CCN(C(=O)[C@H](CCC(=O)O)n3cc([C@@H](N)CCCCN)nn3)CC2)nc(N2CCN(C(=O)[C@H](CCCCN)n3cc([C@@H](N)CC(N)=O)nn3)CC2)n1,·,·,34%,-3%,50µM*
COc1ccc(CNc2ncnc3cc(Cl)ccc23)cc1OC,1%,9%,41%,4%,0%[57.1 µM]
Cc1ccccc1Nc1c(-c2cccnc2)nc2ccc(Cl)cn12,1%,7%[59 µM],56%,·,-5%
CCc1cccc(-n2c(=O)c3cccnc3n2CC(=O)Nc2ccc(F)c(C)c2)c1,4%,6%[59 µM],38%,·,10%
O=C(Cc1ccc(NC(=O)N2CCSc3ncccc32)cc1)NCCc1ccccc1,-6%,-33%[59 µM],16%,·,-2%
Cc1ccc(-n2c(O)c(/C=N/Nc3ccc(S(=O)(=O)N4CCOCC4)cc3[N+](=O)[O-])c3ccccc3c2=O)c(C)c1,13µM*,8.9µM*,4µM*,?,28µM*
Cc1ccc(-c2cc(-c3coc4ccc(Cl)cc4c3=O)c3c(n2)-c2ccccc2OC3)cc1,-20%,-6%[59 µM],24%,·,-15%
CCCOc1ccc(-c2cc(C(F)(F)F)c(C#N)c(SCCC(=O)O)n2)cc1,?,-6%[59 µM],-17%,·,79µM*
CCCN1CCN(CC2=C(C(=O)OCC)C(c3ccc(OC(C)C)cc3)NC(=O)N2)CC1 (configuration not stated),·,-34%[59 µM],27%,·,-14%
CCOC(=O)c1sc2nc3c(SCCC#N)cc(C(=O)c4cc(F)ccc4O)cn3c(=O)c2c1C,-23%,?,13%,-6%,-26%
Cc1nc2c(nnn2Cc2ccccc2Cl)c(=O)[nH]1,-5%,0%[0.501 µM],33%,4%[2.29 µM],3%
O=c1[nH]cc(CCc2ccccc2)c2ncncc12,·,·,29%,·,-4%
CCCn1nc(NC(=O)c2ccco2)c2cc3cc(C)ccc3nc21,20%,22µM*,64%,33%,10%
N#C/C(=C(\O)c1cc(Cl)sc1Cl)c1nc2ccccc2[nH]1,71µM*,29%,18%[57 µM],·,-32%
O=C(O)CN1C(=O)/C(=C\c2cccc(OCc3ccccc3)c2)SC1=S,56µM*,-4%[0.501 µM],?,6%[2.29 µM],?
COc1ccc(-n2c(=S)[nH]c3sc4c(c3c2=O)CCN(C)C4)cc1,-25%,14µM*,·,·,·
C=CCn1c(COc2ccccc2)nnc1SCC(=O)Nc1ccc2c(c1)OCCO2,-27%,0%,9%,-5%,-13%
O=C(O)CSc1ncnc2nc[nH]c12,-2%,-29%[59 µM],34%,·,-18%
COc1ccc(CNC(=S)Nc2ccc3nc(N4CCOCC4)cc(C)c3c2)cc1,-36%,-51%,13%,·,?
CCOc1ccc(CC(=O)Nc2c(C(=O)c3ccc(F)cc3)oc3ccc(Cl)cc23)cc1OCC,-17%,?,37%,·,-4%
Cc1noc(C)c1CSCC(=O)Nc1cc(Cl)ccc1N1CCCCC1,-4%,7%,58%,7%,8%
O=c1cc(-c2ccc(O)c(O)c2)oc2cc(O)c(C3OC(CO)C(O)C(O)C3O)c(O)c12 (configuration not stated),?,-3%[12.7 µM],4%,16µM*,25µM*
COc1ccc(C(=O)Nc2ccc(S(=O)(=O)N3CCN(C)CC3)cc2)cc1[N+](=O)[O-],-25%,1%[59 µM],19%,-3%,-7%
COC(=O)NNC(=S)Nc1cc(OC)ccc1OC,?,45µM*,-9%,·,?
SMILES,BAZ2B block,G9a block,HP1b chromo inh,L3MBTL1 block,JMJD2A Tudor
CCOc1ccc(NCCC(O)c2ccc(F)cc2)cc1 (configuration not stated),50µM*,-33%[2.33 µM],?,·,?
CCNC(=S)Nc1cc2oc3ccccc3c2cc1OC,26%,25µM*,10%,·,?
O=C(CCl)N1N=C(c2ccco2)CC1c1ccco1 (configuration not stated),45µM*,50µM*,50µM*,·,45µM*
CNC(=S)N/N=C/c1cn(CCOc2cccc(OC)c2)c2ccccc12,?,45µM*,?,-17%,?
CC(Oc1ccccc1)C(=O)Nc1nc(-c2ccccn2)cs1 (configuration not stated),40µM*,50µM*,16%,?,20µM*
N=C1S/C(=C\c2ccco2)C(=O)N1c1ccc2c(c1)OCO2,56µM*,45µM*,-39%,?,?
O=S(=O)(NCc1ccc(Cl)cc1)c1ccc2[nH]c3c(c2c1)CCCC3,11%,-2%[59 µM],-19%,·,?
CCNS(=O)(=O)c1ccc(NC(=O)c2ccccc2SCCOC)cc1,21%,16µM*,-24%,4%,7%
COc1cccc2oc3ccc(C#Cc4ccccn4)cc3c(=O)c12,-8%,50µM*,30%,-6%,-15%
CC(=O)c1cccc(-c2csc(N3CCC(C(N)=O)CC3)n2)c1,50µM*,?,45%,-7%,-19%
COc1ccc(C2=NN(C(=O)CSc3ncccn3)C(c3ccc(OC)cc3)C2)cc1 (configuration not stated),?,-10%[59 µM],18%,-10%,-24%
CC(=Nc1ccccc1)C1=C(O)COC1=O,?,-21%,32%,·,-8%
COC(=O)Cn1c(SCCOc2ccccc2Cl)nc2ccccc21,-9%,-31%[59 µM],4%,·,?
Cc1ccc(-c2nc3ccccc3n2C)o1,-26%,13µM*,15%,·,-20%
COc1cccc2c1[C@@H]1CN(CCCCn3c(=O)[nH]c4c(sc5ncc(-c6ccccc6)nc54)c3=O)C[C@@H]1CO2,?,13µM*,-2%,-6%,?
O=C1c2ccccc2C(=O)N1c1ncccc1O,·,·,·,·,-19%
CCC1CO/C(=C(\C(Cl)=C(Cl)Cl)[N+](=O)[O-])N1 (configuration not stated),2%,79µM*,?,·,-16%[11.4 µM]
CCN1CCN(CCOc2cccc(Oc3ccccc3)c2)CC1,20µM*,22µM*,?,-6%,4.5µM*
Cn1c2c(c(=O)n(C)c1=O)C(c1ccccc1Cl)C(C#N)=C(N)O2 (configuration not stated),-23%,25µM*,61%,·,2%
COC1CCN(Cc2c(C(=O)N3CCc4ccccc4C3)nc3ccc(Cl)cn23)CC1,-5%,·,11%,·,-10%
Cc1nc(NS(=O)(=O)c2ccccc2C)c2c3c(sc2n1)CCC3,-9%,45µM*,61%,1%,-8%
